Measured values as given in the supplement of paper PMC3334620.
Over roughly 33,000 sequences, “E-score (-0.5 to 0.5)” has its median near -0.054; the highest 2% begin near 0.35. Many of the other results were omitted from the sample, so the highest values are more common in it than they were.

Target: T1, Stb5 (UniProt P38699)
T1 sequence: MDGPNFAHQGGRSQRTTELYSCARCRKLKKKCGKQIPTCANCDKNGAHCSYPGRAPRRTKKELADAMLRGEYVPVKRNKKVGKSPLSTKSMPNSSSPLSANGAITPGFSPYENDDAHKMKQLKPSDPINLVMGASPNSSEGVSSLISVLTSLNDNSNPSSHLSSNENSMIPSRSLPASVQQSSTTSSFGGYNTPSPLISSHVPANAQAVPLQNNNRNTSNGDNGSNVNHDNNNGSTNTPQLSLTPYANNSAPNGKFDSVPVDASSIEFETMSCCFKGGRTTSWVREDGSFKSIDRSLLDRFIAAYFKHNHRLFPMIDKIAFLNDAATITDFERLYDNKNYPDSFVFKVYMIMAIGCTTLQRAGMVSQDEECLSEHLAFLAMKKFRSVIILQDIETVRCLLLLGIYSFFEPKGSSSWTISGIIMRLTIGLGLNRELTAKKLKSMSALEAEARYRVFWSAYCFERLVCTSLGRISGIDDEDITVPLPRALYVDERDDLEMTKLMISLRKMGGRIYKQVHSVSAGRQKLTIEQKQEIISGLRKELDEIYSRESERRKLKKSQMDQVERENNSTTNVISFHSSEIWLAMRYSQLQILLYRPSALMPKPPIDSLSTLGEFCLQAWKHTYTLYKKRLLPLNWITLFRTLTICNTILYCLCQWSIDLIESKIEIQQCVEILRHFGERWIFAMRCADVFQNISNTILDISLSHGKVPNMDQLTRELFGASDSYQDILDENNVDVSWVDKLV
Test: PBM E-score (8-mer binding enrichment) (E-score (-0.5 to 0.5)); higher = stronger / more preferred TF binding
Conditions: protein concentration: 200 nM; construct: GST-full length
Experimental: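 Universal 'all 10-mer' protein binding microarrays (Agilent AMADID 015681) probed with GST-tagged S. cerevisiae TFs (full-length or DBD) made by in vitro transcription/translation (PURExpress), about 100-200 nM. Bound TF was detected with fluorescent anti-GST. Each ungapped 8-mer (which stands for itself and its reverse complement) is scored by the PBM enrichment score (E-score), a modified Wilcoxon-Mann-Whitney statistic from -0.5 to +0.5, computed with the Universal PBM Analysis Suite. Scale: above 0.35 generally sequence-specific binding.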

Row | Sequence | PBM E-score
1 | AGCTCCTG | -0.18
2 | CGGCGGAA | 0.348
3 | AGGCGGCA | 0.238
4 | ATCGGCAC | 0.339
5 | GCACCACA | -0.0487
6 | AGCCCGCG | 0.334
7 | ACGGACCG | 0.297
8 | TGACCTAA | -0.117
9 | AGTCGGCG | 0.239
10 | CGCACCTC | -0.0539
11 | CTACGAGA | -0.102
12 | AGCTCCGC | 0.406
13 | CCCGACAA | 0.328
14 | CATACCGC | 0.307
15 | ATCCGCCA | 0.18
16 | TACGCAGA | -0.163
17 | GGGTTATA | 0.257
18 | CTACCGCC | 0.305
19 | GACCAATA | 0.0169
20 | AGTGCCGA | 0.387
21 | ACACCGGG | 0.417
22 | CGGGCGGC | 0.308
23 | CTCCATAC | -0.0338
24 | GGGCGGTA | 0.346
25 | ACCCTCCG | 0.134

Row | Sequence | PBM E-score
26 | TCGTTAGA | -0.147
27 | GCCAGCGC | -0.00309
28 | AAGGTGAT | 0.117
29 | AGTCGGTG | 0.385
30 | CACGGACC | 0.241
31 | GGTTCCGA | 0.126
32 | GACCCCCA | -0.201
33 | GTTCCCGA | 0.235
34 | GTTACCGA | 0.197
35 | ATCGGGCC | 0.297
36 | AACGACGT | -0.0504
37 | CTCCGTCA | 0.297
38 | ACTGCGCG | 0.122
39 | GCGCCTCC | -0.0611
40 | AGAAGCCT | -0.0816
41 | GGTGTTAC | 0.4
42 | CGGACTCA | 0.411
43 | ACCCCGCA | 0.382
44 | AGTCCCGA | 0.342
45 | GTACCGAC | 0.382
46 | CAGGCATG | -0.111
47 | ACGATCGG | 0.298
48 | ACCCGCCC | 0.276
49 | ATCACCAG | -0.0626
50 | TACCGGCA | 0.31

Row | Sequence | PBM E-score
51 | CACCAACG | 0.0702
52 | CAGGCCGG | 0.11
53 | ATCCCGAG | 0.161
54 | ATAGACAA | -0.202
55 | CGCTCCGA | 0.231
56 | ATTATACC | 0.362
57 | CGTCGGAA | 0.24
58 | AAGATCGG | 0.352
59 | CCAATTCA | -0.261
60 | AACACCCA | -0.0193
61 | GCGACGGA | 0.283
62 | CCGTCGTC | 0.161
63 | GCCGCGGA | 0.299
64 | GGGCTATA | 0.0715
65 | CGCCGCTA | 0.412
66 | AGGAGCAT | -0.255
67 | AATGTGCC | 0.145
68 | CCCGGGTA | 0.101
69 | AAGACCGA | 0.414
70 | TTGGACAA | -0.195
71 | ATTATACG | 0.173
72 | ATGTTCCG | 0.249
73 | CTGCATCA | -0.327
74 | AGCTCCGG | 0.362
75 | CACACCGC | 0.394

Row | Sequence | PBM E-score
76 | GCCTAGGC | -0.0482
77 | ACCGAACG | 0.308
78 | ACCACCCT | -0.168
79 | ACCGCGGG | 0.317
80 | CGAGACTA | -0.0587
81 | CGCAGCAA | -0.192
82 | GGCCGATA | 0.266
83 | CATCCCGG | 0.134
84 | GACGGACA | 0.372
85 | ATACCGCC | 0.434
86 | ATAGTACG | -0.0437
87 | GGCCCGAA | 0.149
88 | AGACCCCG | 0.394
89 | CTATGTCC | 0.232
90 | CTAACGCC | 0.316
91 | AGGCAACC | -0.251
92 | CGGACACG | 0.232
93 | ACAGTGAA | -0.147
94 | AAACGAAG | -0.0773
95 | CGGTGGCA | 0.299
96 | AAGACCAG | -0.107
97 | AATACCAG | -0.007
98 | CTGACAGA | -0.0917
99 | CTCCGGTA | 0.316
100 | GCAGTTGA | -0.177

Row | Sequence | PBM E-score
101 | AGAAAAGG | -0.103
102 | TGGTACCA | -0.0919
103 | CGGCTTTC | 0.061
104 | GCTCCGCC | 0.347
105 | CGCTAAGC | 0.0898
106 | ACAGAATC | -0.16
107 | AGCGGTGA | 0.387
108 | ATATCACC | 0.436
109 | CGAATAGC | 0.0153
110 | CACTCCGA | 0.242
111 | CAGGTGTA | -0.204
112 | CGGCCCGC | 0.188
113 | CTGGCCTC | -0.252
114 | AGGTCCAG | -0.156
115 | CTAGCGTC | 0.0861
116 | CAACCCCA | -0.221
117 | AGGTCGGC | 0.293
118 | ACTTCGCT | -0.0885
119 | CAAAACAG | -0.0698
120 | ACGTCCGC | 0.367
121 | CGAACCCG | 0.103
122 | AATCACCG | 0.441
123 | AATCCCGA | 0.394
124 | GATCGGAA | 0.133
125 | ATCACCTC | 0.0381

Row | Sequence | PBM E-score
126 | AACCCCTT | 0.0178
127 | AGGGCTTA | 0.12
128 | GGTGGACA | 0.00374
129 | AGATAACA | -0.0529
130 | AACGCCTC | -0.064
131 | AGCGGCCT | 0.377
132 | ATACCGAA | 0.242
133 | CGCCCCGA | 0.328
134 | ACCTGATA | 0.0218
135 | ATCGGGGG | 0.289
136 | CTCACCGA | 0.248
137 | ACTGCGGC | 0.168
138 | CGGCGCCG | 0.309
139 | AATGCCGA | 0.419
140 | GTCGGCAC | 0.374
141 | ACTTGAGC | -0.28
142 | ATCTCCGG | 0.423
143 | GGAGTTTA | 0.362
144 | AACCCCCG | 0.401
145 | ACCACCGC | 0.391
146 | AATCGGTG | 0.405
147 | CCCCGACC | 0.355
148 | AAACCGGC | 0.268
149 | CTGCCCGC | 0.06
150 | ACGATCCT | -0.231

Row | Sequence | PBM E-score
151 | CAAGCGGG | 0.273
152 | GGTCCGAA | 0.328
153 | AATCCCGG | 0.352
154 | ACGGACCT | 0.426
155 | CAGACCGG | 0.272
156 | ACGGACAT | 0.41
157 | CGGCCGAC | 0.205
158 | CGGGACTC | 0.184
159 | AACGGCGT | 0.348
160 | CGTCCGGA | 0.153
161 | AGCACCGG | 0.421
162 | GAACCGCC | 0.187
163 | AAACCCGG | 0.395
164 | CTTTAAGA | 0.0831
165 | ATAGTCAC | -0.0899
166 | CCAGAACG | -0.0165
167 | AACCGGGC | 0.239
168 | ATCGCCGG | 0.368
169 | GAGCGGGA | 0.249
170 | ATATCGGA | 0.166
171 | CCCCCCGC | 0.068
172 | CCAACCTC | -0.111
173 | ATATTCCG | 0.171
174 | AGCCGATA | 0.0102
175 | AAATCCCA | -0.156

Row | Sequence | PBM E-score
176 | CTGCACTA | -0.0814
177 | CTATATCC | 0.187
178 | AATCCTAG | -0.0194
179 | CAGCCCGC | 0.141
180 | ACACCGCT | 0.419
181 | GGTGCTAA | 0.358
182 | CGTGCAAA | -0.0367
183 | CACTCCGC | 0.307
184 | CCGATAGA | 0.249
185 | CTGGCAAA | -0.24
186 | CGAGGCTA | -0.0771
187 | CAGCAATA | -0.0729
188 | TCAGTGAA | -0.111
189 | TCAGTTCA | -0.229
190 | GGGTCTCA | 0.00241
191 | CGAGCGGC | 0.318
192 | AGGCCCAG | -0.226
193 | CGACCGCC | 0.255
194 | AAGCCCCG | 0.431
195 | CGGCATCC | 0.224
196 | ATTGGAGC | -0.193
197 | GGGTCCCA | -0.0448
198 | CGGGTCTC | 0.151
199 | AACACCTG | 0.179
200 | GGCCTCCC | -0.0321

Row | Sequence | PBM E-score
201 | CGGACCAA | 0.376
202 | GGCGGACA | 0.357
203 | GACCGCTA | 0.359
204 | CCCACCGA | 0.118
205 | CGGTCCTA | 0.448
206 | CGCGCATA | 0.112
207 | TGGTTTAA | -0.231
208 | CGGTAATA | 0.457
209 | CCGACGCG | 0.378
210 | AGCTAACG | 0.00522
211 | ACACCGGC | 0.4
212 | AATCGGGC | 0.209
213 | AACCCTTA | -0.147
214 | AATCACCA | -0.0307
215 | AGCACCTA | -0.104
216 | CCCGACGA | 0.31
217 | CAGCCCGG | 0.246
218 | GCCCCGCA | 0.262
219 | AATTGCCC | 0.0559
